Calls of active or inactive are those of the source. The calls were made as follows: active = hit-call score of the fitted dose curve at least 0.9, where 1 is the maximum; inactive = score below 0.9.
Legend:
[1] = ATG_E_Box_CIS: Attagene CIS-FACTORIAL HepG2 Assay for human Enhancer Box (E-box) (AID 2282936); conditions: HepG2 E-box cis-reporter transcription, actives raise or lower the signal
In short: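 Endogenous transcription factor activity was sensed in human HepG2 liver cells through transfected cis-promoter reporter units. After 24 h of dosing, total RNA was reverse-transcribed and reporter cDNA resolved by capillary electrophoresis.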

[2] = ATG_M_61_CIS: Attagene CIS-FACTORIAL HepG2 Assay for M61 Transcription Factor (Internal Marker) (AID 2282937); conditions: HepG2 Attagene CIS-FACTORIAL M61 internal marker reporter; actives raise or lower the signal
In short: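 This endpoint serves as an internal background control within a multiplexed HepG2 cis-reporter panel. Cells are exposed for 24 h; reporter mRNA is amplified, fluorescently labelled and sized by capillary electrophoresis, with DMSO as negative control.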

[3] = ATG_EGR_CIS: Attagene CIS-FACTORIAL HepG2 Assay for human Early Growth Response 1 (EGR1) (AID 2282938); conditions: HepG2 Attagene CIS-FACTORIAL EGR reporter mRNA; actives raise or lower the signal
In short: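 HepG2, transient MRTU transfection (cis promoters), 24 h compound. RNA → RT (oligo-dT) → PCR → 6-FAM labelling → HpaI cut → CE fluorescence. Bidirectional fit, DMSO baseline.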

[4] = ATG_M_19_CIS: Attagene CIS-FACTORIAL HepG2 Assay for M19 Transcription Factor (Internal Marker) (AID 2282939); conditions: HepG2 Attagene CIS-FACTORIAL M19 internal marker reporter; actives raise or lower the signal
In short: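 HepG2 cells transiently transfected with cis-regulated multiple reporter transcription units were dosed for 24 h; reporter mRNA was quantified by RT-PCR, 6-FAM primer-extension labelling, HpaI digestion and capillary electrophoresis, with bidirectional fitting against DMSO baseline.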

[5] = ATG_Ets_CIS: Attagene CIS-FACTORIAL HepG2 Assay for human Erythroblast Transformation Specific (ETS) (AID 2282941); conditions: HepG2 ETS cis-reporter transcription, actives raise or lower the signal
In short: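 RT-PCR/capillary electrophoresis fluorescence read-out of reporter mRNA; HepG2 transient multi-reporter transfection; 24 h compound exposure; gain or loss of signal fitted bidirectionally relative to DMSO.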

[6] = biological target: Hepatocyte nuclear factor 3-beta (Homo sapiens) (UniProt Q9Y261); assay: ATG_FoxA2_CIS: Attagene CIS-FACTORIAL HepG2 Assay for human Forkhead box A2 (FOXA2) (AID 2282942); conditions: HepG2 cis-reporter transcription factor activity, 24 h; actives raise or lower the signal
Hepatocyte nuclear factor 3-beta (Homo sapiens), sequence (Q9Y261 whole entry, looked up): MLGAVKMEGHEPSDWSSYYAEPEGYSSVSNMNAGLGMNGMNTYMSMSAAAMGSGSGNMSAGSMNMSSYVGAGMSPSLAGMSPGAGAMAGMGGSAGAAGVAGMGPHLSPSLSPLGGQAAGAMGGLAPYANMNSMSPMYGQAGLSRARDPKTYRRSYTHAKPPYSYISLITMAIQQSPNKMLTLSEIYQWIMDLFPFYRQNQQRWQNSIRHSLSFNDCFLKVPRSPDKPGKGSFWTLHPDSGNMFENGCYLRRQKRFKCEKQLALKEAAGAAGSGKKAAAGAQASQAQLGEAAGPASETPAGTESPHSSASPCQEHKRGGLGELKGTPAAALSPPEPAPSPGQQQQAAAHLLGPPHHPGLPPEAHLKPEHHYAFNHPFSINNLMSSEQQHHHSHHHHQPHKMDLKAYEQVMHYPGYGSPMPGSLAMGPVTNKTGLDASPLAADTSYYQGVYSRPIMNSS
In short: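 Cells: HepG2, transient multiplex reporter transfection. Exposure 24 h. Detection: reporter-specific RT-PCR, fluorescent labelling, restriction digest, capillary electrophoresis. Analysis: bidirectional curve fit, DMSO as negative control.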

[7] = ATG_FoxO_CIS: Attagene CIS-FACTORIAL HepG2 Assay for human Forkhead box O (FoxO) (AID 2282943); conditions: HepG2 Attagene cis-reporter, FoxO element, mRNA; actives raise or lower the signal
In short: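 24 h chemical exposure, HepG2 with transient cis-MRTU transfection. RNA extraction, oligo(dT) RT, reporter-specific PCR, primer-extension labelling, HpaI digestion, CE fragment analysis; bidirectional fit, DMSO baseline.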

[8] = ATG_GATA_CIS: Attagene CIS-FACTORIAL HepG2 Assay for human GATA Binding Protein (AID 2282944); conditions: HepG2 GATA cis-element reporter, Attagene multiplex mRNA; actives raise or lower the signal
In short: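 HepG2 cells transiently transfected with multiplexed cis-element reporter units reflecting endogenous transcription factor activity; reporter mRNA measured after 24 h dosing by RT-PCR, 6-FAM labeling, HpaI digestion and capillary electrophoresis. Bidirectional fitting versus DMSO baseline.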

[9] = ATG_GLI_CIS: Attagene CIS-FACTORIAL HepG2 Assay for human Zinc Finger Protein GLI1 (AID 2282945); conditions: HepG2, Attagene cis-factorial reporter mRNA, GLI element; actives raise or lower the signal
In short: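 HepG2 cells transiently transfected with cis-promoter multiplexed reporter units report endogenous transcription factor activity. After 24 h chemical exposure, reporter mRNA was quantified by RT-PCR, 6-FAM labelling, HpaI digestion and capillary electrophoresis, with bidirectional fitting against DMSO.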

[10] = ATG_GRE_CIS: Attagene CIS-FACTORIAL HepG2 Assay for human Glucocorticoid Response Elements (GRE) (AID 2282947); conditions: HepG2 GRE cis-reporter, Attagene multiplex mRNA; actives raise or lower the signal
In short: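 Cells (HepG2) bearing transfected cis-promoter reporter transcription units were treated with chemical for 24 hours. Reporter mRNA was measured via RT-PCR with capillary electrophoresis, and activity was fitted in both directions relative to DMSO.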

[11] = ATG_ISRE_CIS: Attagene CIS-FACTORIAL HepG2 Assay for human Interferon Regulatory Factor 1 (IRF1) binding to an Interferon-Stimulated Response Element (ISRE) (AID 2282948); conditions: HepG2 ISRE cis-reporter (Attagene), mRNA transcription readout; actives raise or lower the signal
In short: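 Read-out: fluorescent RT-PCR products resolved by capillary electrophoresis, reporting endogenous transcription factor activity via ISRE-driven reporter mRNA in transfected HepG2 cells dosed for 24 h; gain or loss fitted relative to DMSO.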

[12] = ATG_M_32_CIS: Attagene CIS-FACTORIAL HepG2 Assay for M32 Transcription Factor (Internal Marker) (AID 2282949); conditions: HepG2 Attagene cis-factorial M32 reporter, mRNA; actives raise or lower the signal;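 also: background control marker of the multiplexed CIS panel rather than a real target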
In short: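 HepG2 human liver cells transiently transfected with cis-promoter-driven multiple reporter transcription units, dosed 24 h. Reporter mRNA quantified by RT-PCR, FAM-labelled primer extension, HpaI digest and capillary electrophoresis; bidirectional fit versus DMSO baseline.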

[13] = ATG_M_06_CIS: Attagene CIS-FACTORIAL HepG2 Assay for M06 Transcription Factor (Internal Marker) (AID 2282950); conditions: HepG2 Attagene CIS-FACTORIAL M06 internal marker reporter; actives raise or lower the signal
In short: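 HepG2 cells transiently transfected with cis-regulated multiple reporter transcription units were exposed to chemical for 24 h; reporter mRNA was quantified by RT-PCR, 6-FAM primer labelling, HpaI digestion and capillary electrophoresis, fitted bidirectionally against DMSO.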

[14] = biological target: Hypoxia-inducible factor 1-alpha (Homo sapiens) (UniProt Q16665); assay: ATG_HIF1a_CIS: Attagene CIS-FACTORIAL HepG2 Assay for human Hypoxia Inducible Factor 1 (HIF1A) (AID 2282951); conditions: HepG2 Attagene cis-factorial HIF1a reporter transcription; actives raise or lower the signal
Hypoxia-inducible factor 1-alpha (Homo sapiens), sequence (Q16665 whole entry, looked up): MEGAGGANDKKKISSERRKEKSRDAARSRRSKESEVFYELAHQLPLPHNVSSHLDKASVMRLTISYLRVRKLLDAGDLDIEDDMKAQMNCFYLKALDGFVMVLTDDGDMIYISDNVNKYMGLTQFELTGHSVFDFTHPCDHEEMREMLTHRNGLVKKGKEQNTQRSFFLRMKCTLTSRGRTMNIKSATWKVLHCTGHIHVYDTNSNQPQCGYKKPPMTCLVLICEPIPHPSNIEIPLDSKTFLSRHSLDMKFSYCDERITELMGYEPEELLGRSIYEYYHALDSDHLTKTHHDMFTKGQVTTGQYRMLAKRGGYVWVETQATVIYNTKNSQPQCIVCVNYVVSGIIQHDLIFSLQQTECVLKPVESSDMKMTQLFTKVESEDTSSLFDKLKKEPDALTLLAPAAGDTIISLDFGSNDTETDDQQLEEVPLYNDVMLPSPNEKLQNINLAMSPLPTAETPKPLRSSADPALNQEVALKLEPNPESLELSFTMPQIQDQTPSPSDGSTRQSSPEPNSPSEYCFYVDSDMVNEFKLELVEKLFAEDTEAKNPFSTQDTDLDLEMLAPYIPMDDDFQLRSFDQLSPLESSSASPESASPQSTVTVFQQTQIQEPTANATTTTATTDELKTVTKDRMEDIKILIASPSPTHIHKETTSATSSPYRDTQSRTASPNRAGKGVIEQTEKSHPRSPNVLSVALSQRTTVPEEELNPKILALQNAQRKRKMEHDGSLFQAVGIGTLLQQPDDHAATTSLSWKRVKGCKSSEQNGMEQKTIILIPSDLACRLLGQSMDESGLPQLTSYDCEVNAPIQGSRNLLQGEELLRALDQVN
In short: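 HepG2, transient cis-reporter library, 24 h dosing. RNA → RT (oligo dT) → PCR → 6-FAM primer extension → HpaI → CE. Bidirectional curve fit vs DMSO.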

[15] = biological target: Hepatocyte nuclear factor 6 (Homo sapiens) (UniProt Q9UBC0); assay: ATG_HNF6_CIS: Attagene CIS-FACTORIAL HepG2 Assay for human Hepatocyte Nuclear Factor 6 (HNF6) (AID 2282952); conditions: HepG2 Attagene cis-factorial HNF6 reporter transcription; actives raise or lower the signal
Hepatocyte nuclear factor 6 (Homo sapiens), sequence (Q9UBC0 whole entry, looked up, the tested form may be a part): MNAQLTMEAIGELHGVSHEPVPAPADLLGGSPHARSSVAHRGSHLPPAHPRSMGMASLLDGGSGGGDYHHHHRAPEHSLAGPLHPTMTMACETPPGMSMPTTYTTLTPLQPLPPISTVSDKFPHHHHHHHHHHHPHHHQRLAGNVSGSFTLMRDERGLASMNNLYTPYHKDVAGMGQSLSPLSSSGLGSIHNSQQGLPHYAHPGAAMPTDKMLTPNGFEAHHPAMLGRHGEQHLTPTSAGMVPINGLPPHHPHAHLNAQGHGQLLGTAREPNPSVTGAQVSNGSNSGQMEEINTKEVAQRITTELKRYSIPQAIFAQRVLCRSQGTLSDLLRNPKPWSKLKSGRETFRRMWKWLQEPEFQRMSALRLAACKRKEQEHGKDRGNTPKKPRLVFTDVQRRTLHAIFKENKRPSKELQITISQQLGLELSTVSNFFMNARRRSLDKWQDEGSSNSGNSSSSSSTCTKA
In short: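 Readout: fluorescent reporter-transcript fragments resolved by capillary electrophoresis after RT-PCR, reflecting endogenous factor activity in transfected HepG2. Exposure 24 h. Gain or loss of signal fitted bidirectionally against DMSO.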

[16] = biological target: Heat shock factor protein 1 (Homo sapiens) (UniProt Q00613); assay: ATG_HSE_CIS: Attagene CIS-FACTORIAL HepG2 Assay for human Heat Shock Transcription Factor 1 (HSE) (AID 2282953); conditions: HepG2 HSE cis-reporter, Attagene RNA transcription; actives raise or lower the signal
Heat shock factor protein 1 (Homo sapiens), sequence (Q00613 whole entry, looked up): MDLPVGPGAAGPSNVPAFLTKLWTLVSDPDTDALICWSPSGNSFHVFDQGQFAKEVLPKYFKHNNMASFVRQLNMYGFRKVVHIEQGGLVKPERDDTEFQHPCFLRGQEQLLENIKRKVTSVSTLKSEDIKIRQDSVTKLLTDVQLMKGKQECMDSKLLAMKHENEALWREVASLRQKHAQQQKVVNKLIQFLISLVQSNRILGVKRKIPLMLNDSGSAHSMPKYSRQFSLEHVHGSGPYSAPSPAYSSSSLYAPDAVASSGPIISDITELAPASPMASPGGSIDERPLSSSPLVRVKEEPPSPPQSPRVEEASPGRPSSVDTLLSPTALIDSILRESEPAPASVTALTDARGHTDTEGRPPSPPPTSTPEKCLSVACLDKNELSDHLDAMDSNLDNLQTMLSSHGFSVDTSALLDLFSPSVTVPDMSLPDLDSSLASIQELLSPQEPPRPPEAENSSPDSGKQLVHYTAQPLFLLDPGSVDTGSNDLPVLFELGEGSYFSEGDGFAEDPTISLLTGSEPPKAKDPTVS
In short: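 HepG2 cells transiently transfected with multiple reporter transcription units under cis-regulatory promoter control, measuring endogenous transcription factor activity. After 24 h chemical exposure, reporter mRNA quantified by RT-PCR, fluorescent labelling, HpaI digestion and capillary electrophoresis; bidirectional fit versus DMSO.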

[17] = ATG_MRE_CIS: Attagene CIS-FACTORIAL HepG2 Assay for human Metal Responsive Element (MRE) (AID 2282954); conditions: HepG2 MRE cis-reporter transcription, Attagene multiplex; actives raise or lower the signal
In short: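 Cells were transfected with cis-promoter reporter transcription units, then dosed for 24 h. RNA was reverse-transcribed, amplified, fluorescently labelled and resolved by capillary electrophoresis, and activity was fitted in both directions relative to DMSO.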

[18] = ATG_PBREM_CIS: Attagene CIS-FACTORIAL HepG2 Assay for human Phenobarbital-responsive Enhancer Module (PBREM) (AID 2282955); conditions: HepG2 PBREM cis-reporter, Attagene multiplexed transcription; actives raise or lower the signal
In short: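 HepG2, transient MRTU transfection, 24 h dosing; RNA → oligo(dT) RT → PCR → 6-FAM extension → HpaI → CE. Bidirectional fit vs DMSO.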

Measured: AC50

CS(=O)(=O)c1ccc(Cl)cc1
not listed: [18]
inactive: all other assays above

ON=C1CCCCC1
not listed: [18]
inactive: all other assays above

C=C[Si]1(C)O[Si](C)(C=C)O[Si](C)(C=C)O[Si](C)(C=C)O1 (stereo not given)
not listed: [10]
inactive: all other assays above

N[C@@H](Cc1cc(I)c(Oc2cc(I)c(O)c(I)c2)c(I)c1)C(=O)O
active: [14] 18.9 µM | [17] 27.8 µM
not listed: [10] | [18]
inactive: all other assays above

C=C(C)C(=O)OCCOCCOCCOC(=O)C(=C)C
inactive: all assays above

CC/C=C\CCOC(=O)CC
not listed: [10] | [18]
inactive: all other assays above

CC(CN=Cc1ccccc1O)N=Cc1ccccc1O (stereo not given)
active: [14] 72.3 µM | [17] 26.8 µM
inactive: all other assays above

CN(C)c1cccc(O)c1
inactive: all assays above

CC(Oc1cc(Cl)ccc1Cl)C(=O)O (stereo not given)
inactive: all assays above

Nc1ccc2c(O)cc(S(=O)(=O)O)cc2c1
inactive: all assays above

Nc1ccc(NCCO)c([N+](=O)[O-])c1
inactive: all assays above

CCCCCCC(CO)CCCC (stereo not given)
inactive: all assays above

C=C(C#N)C(=O)OCC
active: [11] 169 µM | [16] 144 µM
inactive: all other assays above

C=CCCCCCCCCCC
inactive: all assays above

COCCOCCOCCO
not listed: [15]
inactive: all other assays above

CC(=O)C1(C)CC2=C(CCCC2(C)C)CC1C (stereo not given)
active: [1] 83.2 µM | [4] 157 µM | [6] 181 µM | [7] 100 µM | [9] 53.8 µM | [11] 152 µM | [15] 134 µM | [17] 160 µM | [18] 100 µM
inactive: all other assays above

Source: PubChem BioAssay (EPA / NIEHS)
